Data from PubChem BioAssay AID1159580 (chemical genetic matrix, 2015).
Out of some 5,500 compounds screened, about 2,000 (36%) were called active. Another 18% or so got no clear call; they are omitted. Rule as the data show it: active = normalized growth mostly below about 0.91 (no sharp cut-off); inconclusive = no clear call, values can overlap the other calls; inactive = mostly above about 0.92. The list shows a part of the results.

Assay: chemical genetic growth profiling, strain panel (AID 1159580);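 also: tested at 20 µM; growth read once vehicle control cultures reached saturation at 30 °C; 1 = growth at the plate median or of vehicle wells; lower values mean less growth of the strain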
Conditions: growth OD

Measured: normalized growth

Oc1ccc2c(c1)OCC1(O)Cc3cc(O)c(O)cc3C21 (configuration not stated)
inactive: S. cerevisiae deletion strains, locus YJL187C, strain SWE1, stronger effect = lower value 1.02 | S. cerevisiae deletion strains, locus YJR066W, strain TOR1, stronger effect = lower value 0.906 | S. cerevisiae deletion strains, locus YKL009W, strain mrt4, stronger effect = lower value 1.03 | S. cerevisiae deletion strains, locus YKL068W, stronger effect = lower value 0.997 | S. cerevisiae deletion strains, locus YKL085W, strain MDH1 (second series), stronger effect = lower value 0.978 | S. cerevisiae deletion strains, locus YKL085W, strain MDH1, stronger effect = lower value 0.978 | S. cerevisiae deletion strains, locus YKL160W, strain elf1, stronger effect = lower value 1.02 | S. cerevisiae deletion strains, locus YKR001C, strain vps1, stronger effect = lower value 1.03 | S. cerevisiae deletion strains, locus YKR026C, strain gcn3, stronger effect = lower value 1.04 | S. cerevisiae deletion strains, locus YKR091W, strain srl3, stronger effect = lower value 1.02 | S. cerevisiae deletion strains, locus YLL001W, strain dnm1, stronger effect = lower value 1.03 | S. cerevisiae deletion strains, locus YLL026W, stronger effect = lower value 1.02 | S. cerevisiae deletion strains, locus YLL041C, strain sdh2, stronger effect = lower value 1.02 | S. cerevisiae deletion strains, locus YLR027C, strain aat2, stronger effect = lower value 1.01 | S. cerevisiae deletion strains, locus YLR039C, strain RIC1, stronger effect = lower value 0.991 | S. cerevisiae deletion strains, locus YLR058C, strain SHM2, stronger effect = lower value 0.959 | S. cerevisiae deletion strains, locus YLR102C, strain apc9, stronger effect = lower value 0.991 | S. cerevisiae deletion strains, locus YLR113W, strain HOG1, stronger effect = lower value 1.05 | S. cerevisiae deletion strains, locus YLR221C, strain rsa3, stronger effect = lower value 1.02 | S. cerevisiae deletion strains, locus YLR258W, strain gsy2, stronger effect = lower value 1.03 | S. cerevisiae deletion strains, locus YLR262C, strain YPT6 (second series), stronger effect = lower value 1.04 | S. cerevisiae deletion strains, locus YLR268W, strain sec22, stronger effect = lower value 1.05 | S. cerevisiae deletion strains, locus YLR320W, strain mms22, stronger effect = lower value 1.04 | S. cerevisiae deletion strains, locus YLR342W, strain FKS1 (second series), stronger effect = lower value 1.05 | S. cerevisiae deletion strains, locus YLR342W, strain FKS1, stronger effect = lower value 1.03 | S. cerevisiae deletion strains, locus YLR357W, strain rsc2, stronger effect = lower value 1.03 | S. cerevisiae deletion strains, locus YLR370C, strain arc18, stronger effect = lower value 1.02 | S. cerevisiae deletion strains, locus YLR371W, strain rom2, stronger effect = lower value 0.988 | S. cerevisiae deletion strains, locus YLR384C, strain iki3, stronger effect = lower value 1.02 | S. cerevisiae deletion strains, locus YLR418C, strain cdc73, stronger effect = lower value 0.991 | S. cerevisiae deletion strains, locus YML016C, strain PPZ1, stronger effect = lower value 0.997 | S. cerevisiae deletion strains, locus YML032C, strain rad52, stronger effect = lower value 1.05 | S. cerevisiae deletion strains, locus YML120C, strain ndi1, stronger effect = lower value 1.03 | S. cerevisiae deletion strains, locus YML124C, strain tub3, stronger effect = lower value 0.999 | S. cerevisiae deletion strains, locus YMR058W, strain fet3, stronger effect = lower value 1.02 | S. cerevisiae deletion strains, locus YMR078C, strain ctf18, stronger effect = lower value 0.988 | S. cerevisiae deletion strains, locus YMR125W, strain sto1, stronger effect = lower value 1.04 | S. cerevisiae deletion strains, locus YMR129W, stronger effect = lower value 1.02 | S. cerevisiae deletion strains, locus YMR205C, strain PFK2, stronger effect = lower value 1.06 | S. cerevisiae deletion strains, locus YMR223W, strain ubp8, stronger effect = lower value 0.981 | S. cerevisiae deletion strains, locus YMR231W, strain pep5, stronger effect = lower value 1 | S. cerevisiae deletion strains, locus YMR307W, strain GAS1, stronger effect = lower value 1.11 | S. cerevisiae deletion strains, locus YNL067W, strain RPL9B, stronger effect = lower value 0.959 | S. cerevisiae deletion strains, locus YNL071W, strain lat1, stronger effect = lower value 1.03 | S. cerevisiae deletion strains, locus YNL128W, strain TEP1, stronger effect = lower value 0.983 | S. cerevisiae deletion strains, locus YNL183C, strain NPR1, stronger effect = lower value 0.948 | S. cerevisiae deletion strains, locus YNL209W, strain ssb2, stronger effect = lower value 1.01 | S. cerevisiae deletion strains, locus YNL233W, strain BNI4, stronger effect = lower value 1 | S. cerevisiae deletion strains, locus YNL248C, strain rpa49, stronger effect = lower value 1.03 | S. cerevisiae deletion strains, locus YNL250W, strain rad50, stronger effect = lower value 0.957 | S. cerevisiae deletion strains, locus YNL271C, strain bni1, stronger effect = lower value 0.983 | S. cerevisiae deletion strains, locus YNL298W, strain CLA4, stronger effect = lower value 0.996 | S. cerevisiae deletion strains, locus YNL307C, strain MCK1, stronger effect = lower value 0.994 | S. cerevisiae deletion strains, locus YNL322C, strain KRE1 (second series), stronger effect = lower value 1.02 | S. cerevisiae deletion strains, locus YNL322C, strain KRE1, stronger effect = lower value 0.981 | S. cerevisiae deletion strains, locus YNR049C, strain mso1, stronger effect = lower value 1.02 | S. cerevisiae deletion strains, locus YNR052C, strain pop2, stronger effect = lower value 0.959 | S. cerevisiae deletion strains, locus YOL006C, strain TOP1, stronger effect = lower value 1.18 | S. cerevisiae deletion strains, locus YOL012C, strain htz1 0.665 | S. cerevisiae deletion strains, locus YOL147C, strain pex11, stronger effect = lower value 1 | S. cerevisiae deletion strains, locus YOR001W, strain rrp6, stronger effect = lower value 1.04 | S. cerevisiae deletion strains, locus YOR061W, strain CKA2, stronger effect = lower value 1.03 | S. cerevisiae deletion strains, locus YOR069W, strain VPS5, stronger effect = lower value 1 | S. cerevisiae deletion strains, locus YOR070C, strain gyp1, stronger effect = lower value 1.01 | S. cerevisiae deletion strains, locus YOR080W, strain dia2, stronger effect = lower value 1.01 | S. cerevisiae deletion strains, locus YOR083W, strain WHI5, stronger effect = lower value 1.02 | S. cerevisiae deletion strains, locus YOR106W, strain vam3, stronger effect = lower value 1.05 | S. cerevisiae deletion strains, locus YOR136W, strain idh2, stronger effect = lower value 1.01 | S. cerevisiae deletion strains, locus YOR144C, strain elg1, stronger effect = lower value 1.01 | S. cerevisiae deletion strains, locus YOR184W, strain ser1, stronger effect = lower value 1.09 | S. cerevisiae deletion strains, locus YOR231W, strain MKK1, stronger effect = lower value 1.01 | S. cerevisiae deletion strains, locus YOR265W, strain rbl2, stronger effect = lower value 1.02 | S. cerevisiae deletion strains, locus YOR270C, strain vph1, stronger effect = lower value 1.16 | S. cerevisiae deletion strains, locus YOR290C, strain snf2, stronger effect = lower value 1.04 | S. cerevisiae deletion strains, locus YOR316C, strain cot1, stronger effect = lower value 0.986 | S. cerevisiae deletion strains, locus YPL051W, strain arl3, stronger effect = lower value 1.01 | S. cerevisiae deletion strains, locus YPL055C, strain LGE1, stronger effect = lower value 1.06 | S. cerevisiae deletion strains, locus YPL078C, strain atp4, stronger effect = lower value 1.03 | S. cerevisiae deletion strains, locus YPL106C, strain sse1, stronger effect = lower value 0.99 | S. cerevisiae deletion strains, locus YPL240C, strain hsp82, stronger effect = lower value 1.02 | S. cerevisiae deletion strains, locus YPL256C, strain CLN2, stronger effect = lower value 0.995 | S. cerevisiae deletion strains, locus YPR119W, strain clb2, stronger effect = lower value 0.978 | S. cerevisiae deletion strains, locus YPR141C, strain kar3, stronger effect = lower value 0.964 | S. cerevisiae deletion strains, locus YPR163C, strain tif3, stronger effect = lower value 0.996 | S. cerevisiae deletion strains, locus YPR167C, strain met16, stronger effect = lower value 0.992 | S. cerevisiae deletion strains, strain wtn01, stronger effect = lower value 1.02 | S. cerevisiae strains, strain wild type, stronger effect = lower value 1.03
